Reference: PubChem BioAssay AID504339 (National Center for Advancing Translational Sciences (NCATS), 2011)
About 17,000 (4.4%) of roughly 390,000 compounds were called active. Not shown: some 8% with an inconclusive outcome. What follows is part of a selection rich in actives, with near analogues and random picks from the rest. Values without a mark were called inactive. The call rests on the fitted dose curve; in most records, active means well fitted inhibition curve with a large enough effect; inconclusive means small, poorly fitted or top-dose-only effect; inactive means no such curve, though single readings can be large or run the other way.

molecular target: Lysine-specific demethylase 4A (Homo sapiens) (UniProt O75164); assay: qHTS Assay for Inhibitors of JMJD2A-Tudor Domain; conditions: AlphaScreen JMJD2A-Tudor / H3K4me3 peptide binding; series mostly up to 114 µM; activity change, negative = inhibition: at the top concentration; further: nearly all actives have a fitted effect of over 50% in size
Sequence (O75164 whole entry, looked up, the tested form may be a part): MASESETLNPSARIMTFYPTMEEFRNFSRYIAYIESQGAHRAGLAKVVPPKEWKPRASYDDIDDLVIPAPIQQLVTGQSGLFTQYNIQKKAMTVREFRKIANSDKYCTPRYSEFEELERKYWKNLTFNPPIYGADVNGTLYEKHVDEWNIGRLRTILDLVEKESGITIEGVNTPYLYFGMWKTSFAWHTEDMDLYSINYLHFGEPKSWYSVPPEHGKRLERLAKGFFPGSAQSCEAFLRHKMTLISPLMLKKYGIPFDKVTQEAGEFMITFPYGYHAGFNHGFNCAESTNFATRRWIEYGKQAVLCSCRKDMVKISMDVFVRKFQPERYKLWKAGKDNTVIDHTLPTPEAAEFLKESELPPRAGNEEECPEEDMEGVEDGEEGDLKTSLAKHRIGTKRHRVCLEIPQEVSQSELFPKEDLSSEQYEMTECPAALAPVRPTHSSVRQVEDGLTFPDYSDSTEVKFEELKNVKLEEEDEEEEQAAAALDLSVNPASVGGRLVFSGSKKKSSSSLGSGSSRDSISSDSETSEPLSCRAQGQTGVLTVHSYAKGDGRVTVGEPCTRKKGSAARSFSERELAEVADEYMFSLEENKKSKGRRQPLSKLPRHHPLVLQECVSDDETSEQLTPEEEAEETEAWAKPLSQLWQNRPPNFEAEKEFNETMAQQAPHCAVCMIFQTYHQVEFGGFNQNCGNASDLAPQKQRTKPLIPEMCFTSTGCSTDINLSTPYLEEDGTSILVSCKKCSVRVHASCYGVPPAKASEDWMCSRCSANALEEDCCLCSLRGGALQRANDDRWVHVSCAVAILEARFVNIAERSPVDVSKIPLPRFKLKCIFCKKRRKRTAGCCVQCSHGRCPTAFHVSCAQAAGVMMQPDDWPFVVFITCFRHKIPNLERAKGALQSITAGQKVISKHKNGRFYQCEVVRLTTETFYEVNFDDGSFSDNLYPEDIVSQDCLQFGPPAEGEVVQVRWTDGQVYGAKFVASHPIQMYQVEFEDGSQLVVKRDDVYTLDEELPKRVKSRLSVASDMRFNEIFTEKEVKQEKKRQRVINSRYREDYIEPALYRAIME
Source text: JMJD2A is a jumonji-domain-containing lysine demethylase that uses Fe(II) together with 2-OG to effect oxidative demethylation of histones. Methylation is one of many […] modification that affect epigenetic transcription. […] It is proposed that the functions of JmjD2A binding to the histones, is to maintain marks after they are installed and to spread the modifications by […], establishing a self-propagating cycle for rapid methylation over a large area of chromatin. […] Thus, small molecule targeting of the JMJD2A-tudor domain interaction with its target methylhistone mark is expected to enable sophisticated experiments probing the fine regulatory pathways leading to selective demethylation of a given methyllysine locus based on the methylation state of adjacent histone marks. A quantitative high throughput AlphaScreen has been developed to identify small molecule inhibitors based on a protocol published by NCGC and SGC [4].
Although AlphaScreen has significant advantages with its utility in a variety of epigenetic target assays, the primary screening data provided in this deposition should be used with caution due to the prevalence of screening artifacts. The top compound concentration tested was high (>100uM) in this assay, which increases number of actives and potential artifacts. An AlphaScreen counterscreen is highly recommended to be run against any putative actives to eliminate non-specific artifacts. Alternatively, one can use other AlphaScreen assays in PubChem to filter out promiscuous hits.
[1] Lee, J. et al. Distinct binding modes specify the recognition of methylated histone H3K4 and H4K20 by JMJD2A-tudor. Nat Struct Mol Biol. 15(1); 109-11. 2008. PMID: 18084306
[2] Yasgar, et al. Compound Management for Quantitative High-Throughput Screening. JALA. 2008 Apr;13(2):79-89. PMID: 18496600
[3] Inglese, et al. Quantitative high-throughput screening: a titration-based approach that efficiently identifies biological activities in large chemical libraries. Proc Natl Acad Sci. 1;103(31):11473-8. 2006. PMID: 16864780
[4] Quinn et al. A homogeneous method for investigation of methyl-dependent protein-protein interactions in epigenetics. Nucleic Acids Res., 38(2):e11. 2010. PMID: […]
[5] Baell,Holloway. New substructure filters for removal of pan assay interference compounds (PAINS) from screening libraries and for their exclusion in bioassays. J Med Chem. 53(7):2719-40. 2010. PMID: 20131845
NIH Molecular Libraries Probe Production Network [MLPCN]
NIH Chemical Genomics Center [NCGC]
Structural Genomics Consortium (SGC)
To each well of a 1,536w plate, 2ul of JMJD2A-Tudor (final 100nM) and 1ul biotinylated histone peptide methylated at Lys4 [b-H3(1-18)K4me3] (final 50nM) were added in 1x PBS buffer, pH 7.4, containing 0.01% Tween-20, using a nanoliter dispenser. Formation of a protein-peptide complex proceeded at room temperature for 30 min. A Kalypsys pin-tool transferred 23nl of library compound solution in DMSO to each well. Following a 30 min incubation of the protein-peptide complex with compounds at room temperature, a mixture of 40 µg/mL each streptavidin-coated donor and nickel chelate acceptor AlphaScreen beads (final 10 µg/mL) was added in a 1ul dispense for a final volume of 4ul, followed by a brief centrifugation (1000 rpm, 1 min). Plates were incubated protected from the light for 20 min at room temperature. Microplates were then read on an EnVision multilabel plate reader using the 1,536 plate HTS AlphaScreen aperture (excitation time 80 ms, measurement time 240 ms).
On the % scale 0 is the no-effect control and ±100 the full control effect; potency means the concentration at half of the fitted maximal effect.

SMILES	Potency	activity change, negative = inhibition
CCn1c(SCC(=O)Nc2nc(C)cs2)nnc1C(C)NC(=O)c1ccccc1 (centres undefined)	79.4 µM (active)	–
CCCc1cc(-c2n[nH]c(=S)n2CC)c2ccccc2n1	79.4 µM (active)	–
Cn1nc(-c2ccccc2)c(-c2ccccc2)c(C(=O)Nc2ccc(S(N)(=O)=O)cc2)c1=O	–	-18.9%
Cc1cccc(-n2c(SCC(N)=O)nc3c(oc4ccccc43)c2=O)c1	inactive	–
Cc1cc(C)c(-c2n[nH]c3c2C(c2ccccc2F)N(CCO)C3=O)c(O)c1 (centres undefined)	–	-1.26%
CCOc1ccccc1C(=O)NCC(c1ccc(N(C)C)cc1)N1CCCC1 (centres undefined)	–	-27.5%
COc1ccc(OCCn2cc(C(=O)C3CCCCC3)c3ccccc32)cc1	–	4.12%
COCCNc1ncnc2c1c(-c1ccccc1)cn2-c1ccc(C)c(Cl)c1	–	-28.7%
CCc1cnc2c(c1SCC(=O)c1ccccc1)c(=O)n(C)c(=O)n2C	–	-8.44%
CCCN1CCN(CCCNC(=O)c2cnn(-c3ccc(C)cc3)c2-n2cccc2)CC1	–	-21.7%
Cc1ccc(C)c(NC(=S)NNC(=S)Nc2ccc(C(C)C)cc2)c1	56.2 µM (active)	–
COC(=O)c1ccccc1NC(=O)c1ccc(C#N)cc1	–	-6.85%
COc1ccc(CNC(=O)Cn2nnc(-c3ccc(S(C)(=O)=O)cc3)n2)cc1	–	-16.8%
Cc1cccc(C(=O)Nc2ccc(-c3nc4ncccc4o3)cc2C)c1	–	-20.7%
COc1ccc(CC(=O)NCCc2sc3nc(-c4ccc(OC)cc4)nn3c2C)cc1	–	-20.8%
COc1ccc(CNC(=O)Cn2nnc(-c3ccccc3F)n2)cc1	–	-11.6%
CCCN(CCC)CCCNC(=O)Cn1cc2c(n1)-c1c(oc(C(=O)N3CCCC3)c1C)CC2	–	-15.8%
COc1ccc(C)cc1N(C)C(=O)c1c(C)oc2ncnc(N3CCOCC3)c12	–	-14.6%
O=C(COc1ccccc1)NCc1ccc2c(c1)CCN2C(=O)c1ccc(F)cc1	–	-14%
Cc1nn(C(C)C(=O)Nc2ccc(C(C)C)cc2)c(=O)c2c1sc1ccccc12 (centres undefined)	–	-22.2%
NC(=O)C1CCN(C2OC(=O)c3ccccc32)CC1 (centres undefined)	–	-12.3%
COc1ccc(N=Nc2c(-c3ccc(OC)cc3)[nH]oc2=O)cc1	–	-21.8%
O=C(Cn1cc(SCc2cccc(Cl)c2)c2ccccc21)N1CCCCC1	–	8.06%
COc1ccc(CCNc2nc(-c3ccc(Cl)cc3)cc(C(F)(F)F)n2)cc1OC	–	8.53%
CCNC(=O)Cn1nc(C)n2c(cc3c(OC)cccc32)c1=O	–	-14.2%

SMILES	Potency	activity change, negative = inhibition
CCCCC(CC)CNC(=O)C1CCN(S(=O)(=O)c2cccc3nsnc23)CC1 (centres undefined)	–	-17.7%
COc1cc(NC(=O)COC(=O)c2ccc([N+](=O)[O-])s2)cc(OC)c1OC	–	-28.9%
c1ccc(Cn2nnc3c(N4CCCCC4)ncnc32)cc1	–	16.3%
CC(=O)c1c(C)n(S(=O)(=O)c2ccc(Cl)cc2)c2ccc(NS(=O)(=O)c3ccc(Cl)cc3)cc12	–	-18%
CC(C)OCC(O)CN1CCN(C(c2ccccc2)c2ccccc2)CC1 (centres undefined)	–	-8.28%
COc1cccc(/C=N/Nc2ccc(S(=O)(=O)Nc3ccccc3C(=O)O)cc2[N+](=O)[O-])c1O	44.7 µM (active)	–
Cc1ccc(C(=O)CC2(O)C(=O)N(CCc3ccccc3)c3ccc(Br)cc32)cc1 (centres undefined)	–	-25.3%
Cc1cc2nc(C)n(CCCNC(=O)Nc3ccccc3)c2cc1C	–	-19.1%
O=C(COc1ccccc1Cl)N1CCCCCCC1	–	-8.16%
COc1ccc(C2Nc3ccccc3C(=O)N2Cc2ccccc2)cc1Cn1nnc2ccccc21 (centres undefined)	–	-11.9%
COc1ccc(N(C(=O)c2cccnc2)S(=O)(=O)c2ccc(OC)c(OC)c2)cc1	–	-16.9%
COc1ccc(C/C(C)=N/NC(=O)c2cc(C)oc2C)cc1	–	-18.9%
O=C(NCCc1ccc(Cl)cc1)c1cccc(N2CCCC2=O)c1	–	-2.78%
COc1ccccc1C(=O)Nc1c(C(=O)Nc2ccc(C)cc2)oc2ccccc12	–	-11.9%
CCCN1CCN(CCCNC(=O)c2ccc3nc(Cc4ccccc4)oc3c2)CC1	–	-25.9%
O=c1cc(-c2ccccc2)n2c(SCc3ccccc3)nnc2[nH]1	–	-11.4%
O=C(Nc1nc2c(s1)CCCC2)c1ccccc1F	–	-14.9%
CCOc1ccc(NC(=O)c2cn(C3CCCCC3)c(=O)c3c2c2ccccc2n3C)cc1	–	-11%
O=S(=O)(NC1CCCCC1)c1ccc(F)c2ccccc12	–	3.31%
CCCCS(=O)(=O)c1oc(-c2cccs2)nc1S(=O)(=O)c1ccccc1	–	-4.51%
O=C(CSc1ncc(CO)n1Cc1ccc(Cl)cc1)NCc1ccc(F)cc1	–	-18.5%
C#CCOCCOCCOCCNc1nc(N2CCN(C(=O)CCCCCCCCCCNC(=O)[C@H]([C@@H](C)CC)n3cc(CCCCN=C(N)N)nn3)CC2)nc(N2CCN(C(=O)CCCCCCCCCCNC(=O)[C@H](CO)n3cc(CCCSC)nn3)CC2)n1	20 µM (active)	–
Cn1c(=O)c2c(nc(SCC(=O)Nc3ccc(F)cc3)n2Cc2ccccc2)n(C)c1=O	–	2.06%
COc1ccccc1-c1noc(-c2ccc(NCc3ccccc3)c([N+](=O)[O-])c2)n1	–	-24.2%
c1ccc2c(CNn3cnnc3)cccc2c1	–	0% [at 11.4 µM]

SMILES	Potency	activity change, negative = inhibition
COc1ccccc1Cc1nc2ccccc2nc1SCC(=O)N1CCCc2ccccc21	–	-10.7%
CCC(CO)Oc1cc(NCc2ccccc2)c2ncn(C3CCCC3)c2c1 (centres undefined)	56.2 µM (active)	–
CCOc1ccccc1/C=N/NC(=O)CNC(=O)COc1ccccc1	–	-34.1%
Cc1ccc(-n2c(SCC(=O)c3ccccc3)nc3c([nH]c4ccccc43)c2=O)cc1	–	-13.9%
CCS(=O)(=O)N1CCC(n2c(C)nc3cccnc32)CC1	–	-7.47%
CCOc1ccccc1NC(=O)Cn1c(=O)n(-c2cccc(C)c2)c(=O)c2c1c1cc(OC)ccc1n2C	–	4.78%
O=S(=O)(NC1CC1)c1ccc(Cl)cc1	–	-7.53%
Cc1ccc(NC(=O)CN2C(=O)C(c3ccc(F)cc3)=NC23CCCCCC3)c(C)c1	–	-6.38%
O=C(NCCN1CCOCC1)Nc1cccc(Cl)c1	–	4.56%
O=C(CNC(=O)c1ccccc1)OC(C(=O)Nc1cc([N+](=O)[O-])ccc1F)c1ccccc1 (centres undefined)	–	-28.1%
COc1cccc(-n2c(=O)c3c(C)c(C(=O)N(C)C)sc3n(Cc3cccc(C)c3)c2=O)c1	–	-16.7%
CCn1c(SCC(=O)c2ccc(Cl)s2)nnc1-c1cccs1	–	-16.4%
Cc1cc(C(=O)N/N=C/c2cc([N+](=O)[O-])cc(C)c2O)n[nH]1	44.7 µM (active)	–
Cc1cccc(CNC(=O)c2cnc3sc(N4CCCCC4)nn3c2=O)c1	–	-12.3%
Cc1cc(C)cc(NC(=O)CCN2C(=O)c3ccccc3C2=O)c1	–	-14.1%
N#Cc1nc(/C=C/c2ccc(F)cc2)oc1NCc1ccc(F)cc1	–	-8.8%
O=C1CSC(=S)N1c1ccc(O)cc1	–	-1.99%
COc1ccc(OCCCCN2CCC(C)CC2)cc1	20 µM (active)	–
COc1cc(/C=C/C(=O)N2c3ccccc3Sc3ccc(C(F)(F)F)cc32)cc(OC)c1OC	–	-19.3%
COc1cccc(NC(=O)N(Cc2cn(C)c3ccccc23)C2CCCCCC2)c1	–	-33.3%
Cc1ccc(N(CC(=O)NCC(C)c2ccccc2)S(=O)(=O)N(C)C)cc1 (centres undefined)	–	-10%
CCOc1ccc(N2C(=O)/C(=C/c3ccc(C)o3)N(C)C2=S)cc1	35.5 µM (active)	–
S=c1[nH]nc(-c2cc(-c3ccccc3)n[nH]2)n1/N=C/c1c2ccccc2cc2ccccc12	39.8 µM (active)	–
Cc1ccc(-c2nn3c(=O)cc(CN4CCN(C(=O)Nc5cccc(C(F)(F)F)c5)CC4)nc3s2)cc1	–	-8.77%
CN(c1ccc2nc3ccccc3c(=O)n2n1)C1CCCCC1	–	4.35%

SMILES	Potency	activity change, negative = inhibition
CCc1ccc(NC2Nc3cc(C)nn3S2)cc1 (centres undefined)	22.4 µM (active)	–
Cc1ccc(-n2c(C)cc(/C=C(\C#N)C(=O)NCC3CCCO3)c2C)cc1 (centres undefined)	50.1 µM (active)	–
O=C(CC(NCc1cccnc1)C(=O)O)Nc1ccc(O)cc1 (centres undefined)	25.1 µM (active)	–
COc1cc2c(cc1OC)C(COc1ccc(F)cc1)N(C(=O)c1ccccc1F)CC2 (centres undefined)	–	-28.7%
Oc1cccc(/C=N/Nc2ccc(Cl)nn2)c1O	63.1 µM (active)	–
CCOc1ccc(C(=O)/C=C/c2cn(CC(O)CN3CCCCCC3)c3ccccc23)cc1 (centres undefined)	70.8 µM (active)	–
COc1ccc(NC(=O)CN(C)C(=O)c2ccc(NC3CC3)c([N+](=O)[O-])c2)cc1	–	-29.9%
O=C(Nc1ccc(S(=O)(=O)N2CCC(c3nc4ccccc4s3)CC2)cc1)c1ccccc1F	–	1.99%
CCOC(=O)c1c(NC(=O)CSc2cn(CCNC(=O)c3cccc(C(F)(F)F)c3)c3ccccc23)sc2c1CCC2	–	-19.4%
CCc1ccccc1OCCSc1nc(-c2cccs2)nc2cc(=O)[nH]n12	–	-14.3%
COc1ccc(C(=O)c2oc3ccc(Br)cc3c2NC(C)=O)cc1	–	-14.3%
Cc1cccn2c(=O)c(C(=O)NC(C)c3ccccc3)cnc12 (centres undefined)	–	-5%
Cc1cccc(NC(=O)C2CCCN2S(=O)(=O)c2cccc3nsnc23)c1C (centres undefined)	–	-6.4%
CNc1ccc(-c2nc(-c3ccccc3C)no2)cc1[N+](=O)[O-]	–	-1.66%
COC(=O)c1ccc(C2C(C(=O)Nc3ccccc3)=C(C)Nc3nc4ccccc4n32)cc1 (centres undefined)	–	-17.2%
O=C1CC(Sc2ncn[nH]2)C(=O)N1c1ccccc1 (centres undefined)	39.8 µM (active)	–
O=C(Nc1ccccc1)Oc1cccc2cccnc12	15.8 µM (active)	–
CCc1nc(-c2cc(S(=O)(=O)N3CCN(c4ccc(OC)cc4)CC3)ccc2OC)no1	79.4 µM (active)	–
Cc1ccc(CCNC(=O)c2ccc(CNS(=O)(=O)c3ccc(C)cc3)cc2)cc1	–	-9.48%
O=S(=O)(c1ccc(Br)cc1)c1nnn2c1nc(N1CCOCC1)c1sccc12	–	2.2%
COc1ccc(C(=O)Nc2onc3c2CCCC3)cc1	–	-17.7%
O=C(Cn1cc(SCc2ccccc2)c2ccccc21)N1CCCCC1	–	-17.6%
Cc1ccc2[nH]cc(CCNC(=O)C3CCCCC3)c2c1	–	-6.31%
O=C(/C=C/c1ccccc1)Nc1cc(-c2nc3cc(Cl)ccc3o2)ccc1Cl	–	1.49%
